TDP1 cell noCPT – qHTS for Inhibitors of human tyrosyl-DNA phosphodiesterase 1 (TDP1): qHTS in cells in absence of CPT; Potency, µM (series often up to 46.2 µM), actives largely listed as inhibitors; AID 686978, 2013; DT40 Tdp1-/- hTDP1 cells, no CPT, ATP luminescence, 48 h; 420,000 tested, 15% active; also: nearly all actives have a fitted effect of over 55% in size
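Readout: luminescence from CellTiter-Glo after 30 min in the dark at RT. Cells: DT40 Tdp1-/- with stable hTDP1, 400/well. Exposure: compounds alone, ≥48 hr, 37 °C.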
IL-1B inflam inh – inflammasome signaling inhibition, IL-1 beta readout; activity change, % at 57.5 µM; 360,000 tested, 4.7% active; THP-1 LPS/ATP IL-1B secretion, AlphaLISA, 16 h; stronger effect = lower value; in the data active = activity change below about -50%; inconclusive = mostly about -30% to -49%
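Secreted IL-1B measured by AlphaLISA bead assay after 16 h compound exposure of THP-1 cells; compounds (final up to 57.5 uM) added 1 h before LPS (250 ng/mL) and ATP (1.25 mM) stimulation; lower signal means less secretion.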
HT1080-NT tox – kills 2HG-producing HT-1080-NT fibrosarcoma cells; HT-1080-NT fibrosarcoma viability, CellTiter-Glo ATP luminescence, 48 h; Potency, µM (doses to about 46.1 µM), usual class: cytotoxic; 360,000 tested, 1.6% active; AID 686970;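 also: NT is the 2HG producing partner of a matched IDH1 knockdown line; nearly all actives have a fitted effect of over 55% in size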
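Toxicity toward the 2HG-producing NT line was scored as %Activity, normalised to DMSO and no-cell wells, from CellTiter-Glo luminescence after 48 hours' treatment.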
HT1080 IDH1KD tx – kills HT-1080 cells with IDH1 knockdown; 360,000 tested, 2% active; Potency, µM (highest dose often 46.1 µM), most hits filed as cytotoxic; HT-1080 IDH1 knockdown viability, ATP luminescence, 48 h
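HT-1080-IDH1KD cells (IDH1 knocked down), 750/well in RPMI with 5% FBS, treated with compound 48 h at 37 degrees C. Viability by CellTiter-Glo luminescence, normalised to DMSO and no-cell wells; concentration-response curves classed.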
DT40 TDP1 CPT – growth inhibition of DT40 Tdp1-/-;hTDP1 cells with camptothecin (screen for TDP1 inhibitors). chicken DT40 Tdp1-/-;hTDP1 cells + 20 nM CPT, ATP luminescence, 48 h. Potency, µM (series often up to 46.2 µM), actives largely listed as inhibitors. 420,000 tested, 12% active; also: nearly all actives have a fitted effect of over 55% in size
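Cell growth measured by CellTiter-Glo luminescence after a minimum 48 h, 37 C compound exposure with 20 nM CPT in Tdp1-knockout DT40 cells stably expressing hTDP1, seeded 400/well; qHTS titration format.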
Each line names hits and unclear results; the compound was inactive in the other large screens. Only some compounds are listed: those with a hit (about 19% of all), similar ones and a draw of the others. Unless noted, calls follow the shape of the dose curve; as a rule, active = well fitted curve in the direction sought with a large enough effect; inconclusive = small, poorly fitted or top-dose-only effect, or another doubt; inactive = no such curve, though single readings can be large; an effect the other way counts as inactive or inconclusive.

CCCc1[nH]nc2c1C(/C(C)=C/c1ccccc1)C(C#N)=C(N)O2 (configuration not stated)	IL-1B inflam inh -94, HT1080-NT tox inconclusive, DT40 TDP1 CPT inconclusive
Cc1ccc(NC(=S)Nc2ccc3nc(-c4ccccn4)c(-c4ccccn4)nc3c2)cc1C	TDP1 cell noCPT inconclusive, DT40 TDP1 CPT 26µM
CNc1nc(Cl)nc2ncn(C)c12	none
COc1cccc(-c2nc3nc(C)cc(C)n3c2Nc2ccc3c(c2)OCCO3)c1	TDP1 cell noCPT 25.9µM, DT40 TDP1 CPT inconclusive
O=C(Oc1ccc2ccccc2c1Br)N1CCCCCC1	TDP1 cell noCPT 21µM, HT1080 IDH1KD tx inconclusive, DT40 TDP1 CPT inconclusive
CN(CC1CCCO1)S(=O)(=O)c1ccc(C(=O)Nc2nnc(-c3ccccc3)o2)cc1 (configuration not stated)	TDP1 cell noCPT 8.2µM, HT1080-NT tox inconclusive, HT1080 IDH1KD tx inconclusive, DT40 TDP1 CPT 18.4µM
COc1ccc(C(=O)Nc2ccccc2C(=O)NC2CC2)c(OC)c1OC	TDP1 cell noCPT inconclusive
Cn1ncc2c(N3CCN(c4ccc(F)cc4)CC3)ncnc21	TDP1 cell noCPT 18.4µM, DT40 TDP1 CPT inconclusive (no result: IL-1B inflam inh, HT1080-NT tox, HT1080 IDH1KD tx)
CCCC[C@@H]1CNCCN1CC1(c2ccccc2)CC1	TDP1 cell noCPT 12µM, IL-1B inflam inh inconclusive, DT40 TDP1 CPT 12µM
O=C(CCNS(=O)(=O)c1ccccc1C(F)(F)F)NNC(=O)C1COc2ccccc2O1 (configuration not stated)	none
Cc1cc(=O)oc2c3c(cc(OCC(=O)NCc4ccco4)c12)OC(C)(C)CC3	TDP1 cell noCPT inconclusive, DT40 TDP1 CPT inconclusive
COc1cc(C=CC(=O)OCC=Cc2ccc3c(c2)OCO3)cc(OC)c1OC	TDP1 cell noCPT inconclusive, DT40 TDP1 CPT inconclusive
CC(=O)CCn1c(=O)n(CCC(C)=O)c(=O)n(CCC(C)=O)c1=O	none
CCn1nc(C(=O)Nc2ccc(Cl)c(S(=O)(=O)N3CCOCC3)c2)c2ccccc2c1=O	TDP1 cell noCPT 16µM, DT40 TDP1 CPT inconclusive
COc1ccc(CN2CCN(c3ccccn3)CC2)c(OC)c1C	TDP1 cell noCPT 13µM, HT1080 IDH1KD tx inconclusive, DT40 TDP1 CPT inconclusive
COC(=O)N1CCC2(CCCN(Cc3cc(C(F)(F)F)cc(C(F)(F)F)c3)C2)CC1	none (no result: IL-1B inflam inh, HT1080-NT tox, HT1080 IDH1KD tx)
OC(c1cc(F)cc(Cl)c1)c1ncc(-c2cccc(C(F)(F)F)c2)[nH]1 (configuration not stated)	TDP1 cell noCPT 13µM, HT1080-NT tox inconclusive, HT1080 IDH1KD tx inconclusive, DT40 TDP1 CPT 16µM
CN(C)c1nc2cc(Cl)ccc2cc1CN(Cc1ccc2c(c1)OCO2)C(=O)c1ccoc1	none (no result: IL-1B inflam inh, HT1080-NT tox, HT1080 IDH1KD tx)
CCCOc1ccc(CSCCNC(=S)Nc2ccccc2)cc1	TDP1 cell noCPT 23µM, DT40 TDP1 CPT 26µM
O=C(NCc1ccc(Cl)cc1)c1cccc(NC2=NC3CS(=O)(=O)CC3S2)c1 (configuration not stated)	none
CCOc1ccc(NC(=O)COC(=O)c2ncc(Cl)c(Cl)c2Cl)cc1	none
CC(C)(C)NC(=O)C(c1ccncc1)N(C(=O)Cn1nnc(-c2ccc(F)cc2)n1)c1ccccc1F (configuration not stated)	none
COc1ccc(-c2csc(NC(=O)CCn3cnc4ccccc4c3=O)n2)cc1OC	TDP1 cell noCPT 18.4µM, IL-1B inflam inh inconclusive, DT40 TDP1 CPT inconclusive
CC1(C)N=C(N)N=C(N)N1c1ccc(OCC(=O)Nc2ccccc2)c(Cl)c1	TDP1 cell noCPT 0.73µM, HT1080-NT tox 0.73µM, HT1080 IDH1KD tx 0.37µM, DT40 TDP1 CPT 1.2µM
CCc1nc2ccc(C(=O)NCCc3ccccn3)cn2c1N(C)Cc1nccs1	TDP1 cell noCPT 16.4µM, DT40 TDP1 CPT inconclusive
Cc1cc(C)nc(SC(C(=O)O)c2ccccc2)n1 (configuration not stated)	none
Cc1onc(-c2ccccc2)c1C(=O)Nc1sccc1C#N	IL-1B inflam inh -65
CCN(CC)CCOc1nnc(-c2ccc(C)cc2)c2ccccc12	TDP1 cell noCPT 15µM, IL-1B inflam inh -57, DT40 TDP1 CPT inconclusive
O=C(CC(CC(=O)c1ccccc1)C(=O)O)c1ccccc1	none
CCOc1ccccc1OCCCOc1ccc([N+](=O)[O-])cc1Cl	TDP1 cell noCPT 23µM
CCCN(CCC)CCCn1c(=O)[nH]c2ccccc21	none
COc1cc(Cl)c(CN2CCOc3ccc(CN4CCCCC4CO)cc3C2)cc1OC (configuration not stated)	TDP1 cell noCPT inconclusive (no result: IL-1B inflam inh, HT1080-NT tox, HT1080 IDH1KD tx)
CC(C)(C)c1ccc(-n2ncc3c2CCCC3NC(=O)C2(C(N)=O)CC2)cc1 (configuration not stated)	TDP1 cell noCPT 1.8µM, IL-1B inflam inh inconclusive, HT1080-NT tox inconclusive, HT1080 IDH1KD tx inconclusive, DT40 TDP1 CPT 5.8µM
CN(C)C(=O)c1ccc(NC(=O)COC(=O)CCN=C2NS(=O)(=O)c3ccccc32)cc1	none
C=CCNC(=S)N/N=C/c1ccc(-c2cc(Cl)ccc2Cl)o1	TDP1 cell noCPT inconclusive, DT40 TDP1 CPT inconclusive
Cc1csc(=Nc2ccc(S(=O)(=O)N3CCOCC3)cc2)n1Cc1ccco1	TDP1 cell noCPT 23.1µM, DT40 TDP1 CPT 23.1µM
O=C(CCn1c(=S)oc2ccccc21)NCCC1=CCCCC1	none
O=c1/c(=C/c2ccco2)sc2n1CN(c1cccc(Br)c1)CN=2	IL-1B inflam inh -50
COc1ccc(NS(=O)(=O)c2ccc(C)c(C(=O)NCC(c3ccco3)N3CCCCC3)c2)cc1 (configuration not stated)	TDP1 cell noCPT inconclusive, DT40 TDP1 CPT inconclusive
CC(=O)c1cccc(OCC(O)CNCCc2ccc(Cl)cc2)c1 (configuration not stated)	IL-1B inflam inh inconclusive, DT40 TDP1 CPT inconclusive
CCCCCC(=O)Nc1nc2ccccc2[nH]1	TDP1 cell noCPT 8.2µM, HT1080-NT tox inconclusive, HT1080 IDH1KD tx inconclusive, DT40 TDP1 CPT 9.2µM

Assay outcomes deposited in PubChem BioAssay by National Center for Advancing Translational Sciences (NCATS).
